A selection: hits, their analogues and other compounds. The true share with any hit is near 4.2%.
uPA surface inh = blocks generation of uPA at the cell surface; Potency, µM (highest dose often 38.3 µM), inactives show top-dose activity change, negative = inhibition, hits mostly inhibitors; 330,000 compounds, 0.31% hits; AID 540303; cell surface uPA generation assay, qHTS; active = well fitted inhibition curve with a large enough effect; inconclusive = small, poorly fitted or top-dose-only effect; inactive = no such curve, though single readings can be large or run the other way; tested in mouse RAW 264.7 cells; note: potency is the fitted concentration of half-maximal effect; % is set by controls: 0 for no effect and ±100 for the full control effect; nearly all actives have a fitted effect of over 55% in size
TCR activator = T cell receptor activation; AID 504894; 330,000 tested, under 10 active; primary human leukocytes, anti-CD3, IL-2 HTRF, 48 h; Potency, µM (highest dose often 9.22 µM), for inactives: top-dose activation of IL-2 secretion, most hits filed as activators; note: % of control where 0% means no effect
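IL-2 produced over 48 hr by a-CD3 bead-stimulated primary human leukocytes exposed to compounds was detected with a homogeneous time-resolved FRET immunoassay, 665nm acceptor signal after 320nm excitation.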
ClpP mod = qHTS Assay for Activators of ClpP | ATP-dependent Clp protease proteolytic subunit (Bacillus subtilis (strain 168)), P80244 | purified B. subtilis ClpP, FRET peptide cleavage, 20 min | Potency, µM (titrated, usually from 57.5 µM), inactives show at the top dose activity change, negative = active | 340,000 compounds, 1.9% hits | AID 651965, 2013; active = well fitted falling curve with a large enough effect; inconclusive = small, poorly fitted or top-dose-only effect; inactive = no such curve, though single readings can be large or run the other way; note: potency is the fitted concentration of half-maximal effect; the source files actives as falling curves though it sought activators and does not explain the sign; nearly all actives have a fitted effect of over 65% in size
Target sequence (P80244 whole entry, looked up): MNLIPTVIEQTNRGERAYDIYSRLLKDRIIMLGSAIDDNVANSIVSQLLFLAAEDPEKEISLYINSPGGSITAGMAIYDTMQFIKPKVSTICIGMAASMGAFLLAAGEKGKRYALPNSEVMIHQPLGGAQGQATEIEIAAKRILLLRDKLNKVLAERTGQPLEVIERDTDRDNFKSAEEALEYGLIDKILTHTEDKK
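ClpP 10 microg/mL final, pH 8 Tris/KCl buffer with BSA, glycerol, Tween-20; compound pinned in; FRET-FV substrate; RT 20 min; Ex320/Em430; ΔFRET vs ADEP 5.8 microM, DMSO, no enzyme.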
Sfp PPTase inh = blocks B. subtilis Sfp PPTase activity. Biochemical Sfp PPTase activity, qHTS. 310,000 compounds, 3.5% hits. Potency, µM, for the others: largest response in the series, negative = inhibition, usual class: inhibitors. Q9F4F7;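 note: the enzyme is Sfp with the accession as filed and its product quenches rhodamine fluorescence; potency is the fitted concentration of half-maximal effect; 0% = enzyme reaction without inhibitor and -100% = no enzyme wells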
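Sfp 15 nM + cpd, 15 min RT; start w/ rhodamine-CoA 5 uM, BHQ-2-YbbR 12.5 uM (final); 50 mM Hepes pH 7.6, 10 mM MgCl2, 0.01% NP-40, 0.01% BSA; read 525/598 nm at 0 and 30 min.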
Numbers without * were called inactive; ? = inconclusive; . = not tested or not shown; [ ] = dose if it differs, or a comment. Unless noted, calls come from the whole dose curve; as a rule, active = well fitted curve in the direction sought with a large enough effect; inconclusive = small, poorly fitted or top-dose-only effect, or another doubt; inactive = no such curve, though single readings can be large; an effect the other way counts as inactive or inconclusive.

SMILES	uPA surface inh	TCR activator	ClpP mod	Sfp PPTase inh
CCCCCCNC(=O)CNC(=S)N(Cc1cccs1)C1CCCCC1	11%	1%	2%	11%
Cc1ccc(C)c(NC(=O)C2CCCC2)c1	-15%	2%	-1%	.
COc1cc2c(c(OC)c1OC)-c1c(cc3c(c1O)OCO3)C[C@@H](C)[C@@H](C)C2	11µM*	-3%	2%	6%
Cc1sc(NC(=O)c2cccs2)c(C(N)=O)c1C	-24%	-9%	1%	40µM*
Cc1ccccc1-c1nc2cc(NC(=O)COc3ccc(F)cc3)ccc2o1	.	.	5%	.
CC/C(=C(/c1ccccc1)c1ccc(OCCN(C)C)cc1)c1ccccc1	.	.	.	50µM*
CCCCCc1cc(=O)oc2c(C(CCN3CCCC(C)C3)c3ccc(N(C)C)cc3)c(OC)cc(OC)c12 (configuration not stated)	-14%	1%	12%	56µM*
CCOC(=O)CC1Sc2ccccc2NC1=O (configuration not stated)	.	.	0%	?
COc1ccc(-c2cc(C(F)(F)F)n3nc(C(=O)NCc4ccco4)cc3n2)cc1	-7%	3%	16µM*	-11%
CCOC(=O)C1=CCN(S(=O)(=O)c2ccccc2Br)C1c1cccc(F)c1 (configuration not stated)	.	.	0%	.
Cc1nc(N2CCN(C(=O)c3ccco3)CC2)c2c3c(sc2n1)CC(C)CC3 (configuration not stated)	2.8µM*	-2%	-4%	?
N#Cc1c(-c2ccncc2)cc(-c2ccc(F)cc2)nc1N	-10%	-3%	0%	6%
COc1ccccc1NC(=O)CN1CCCN(S(=O)(=O)c2ccc(Br)cc2)CC1	.	.	-2%	.
CCOC(=O)N/N=C/c1ccccc1-c1cc(OC)ccc1OC	.	.	.	1%
Cc1ccc(S(=O)(=O)N2CCN(c3nc(-n4c(=O)[nH]c5ccccc54)nc4ccccc34)CC2)cc1	.	.	-22%	.
CCOc1ccc2nc(N3CCN(C(=O)c4ccc5c(c4)CCCC5)CC3)sc2c1	.	.	3%	.
Cc1ccc(NC(=O)Cn2c(=O)n(CCCCC(=O)NCCc3ccccc3)c(=O)c3ccccc32)cc1	.	.	-1%	.
COc1ccc(-c2noc(-c3ccc(NC4CCCC4)c([N+](=O)[O-])c3)n2)cc1OC	.	.	1%	.
C=CCn1c2ccccc2n2nc(C)c(=O)nc12	-2%	4%[46.1 µM]	22µM*	19%
Nc1nnnn1CC(=O)N/N=C/c1ccccn1	2%	-2%	.	35µM*
O=C(CSc1nc2c(c(=O)[nH]1)CCC2)Nc1cccc(O)c1	.	.	0%	.
O=C(c1ccc2c(=O)n(CC3CCCO3)c(=S)[nH]c2c1)N1CCN(C(=O)c2ccco2)CC1 (configuration not stated)	.	.	4%	.
CC(C)CCNC(=O)N1CCN(S(=O)(=O)c2ccc3c(ccn3C)c2)CC1	.	.	-1%	.
CCCCCCCCCCOC(=O)Cn1c(COc2ccccc2OC)[n+](C)c2ccccc21	-15%	5%	.	45µM*
O=S(=O)(Nc1ccc2nc(-c3ccc(F)cc3)oc2c1)c1ccccc1	.	.	-21%	.
SMILES	uPA surface inh	TCR activator	ClpP mod	Sfp PPTase inh
CSc1ccccc1NC(=O)C1CCCO1 (configuration not stated)	.	-2%	-3%	79µM*
Nc1cc(S(=O)(=O)Nc2cc(Cl)ccc2Cl)ccc1N1CCOCC1	-1%	-6%	.	11µM*
Cc1cccc(NC(=O)Cn2c(=O)n(CC3CCC(C(=O)NCCc4ccccc4)CC3)c(=O)c3ccccc32)c1 (configuration not stated)	.	.	-6%	.
COC(=O)c1c(-c2cc(OC)c(OC)c(OC)c2)c2ccnc(OCc3ncccn3)c2c(=O)n1Cc1ccnc(C)c1	.	.	.	5%
CCCn1c(=O)n(C)c(=O)c2c(SCC(=O)Nc3cc(C)on3)nc(C(C)(C)C)nc21	?	-5%	-1%	.
CCOc1ccc(C(=O)NCC(=O)OCc2c(F)cccc2Cl)cc1	2%	1%[46.1 µM]	28µM*	5%
Cn1c2ccccc2c2ncn(Cc3ccco3)c(=O)c21	0%	1%	32µM*	-2%
CN=c1scc(-c2ccc([N+](=O)[O-])cc2)n1/N=C/c1ccco1	-3%	1%	.	7%
COc1ccc(N2CCN(CC(=O)Nc3ccc(C)c(C)c3)CC2)cc1	4%	8%	-9%	6%
O=C(NCCc1ccccc1)C1(c2cccs2)CCOCC1	.	.	1%	.
Clc1ccc2nc(-c3ccccc3)cn2c1	-15%	3%	1%	21%
COCCn1c(SCC(=O)Nc2cccc(C)c2C)nc2c(oc3ccccc32)c1=O	.	.	0%	.
CN(C)c1ccc(-c2cc(N(C)Cc3ccco3)ncn2)cc1	.	.	.	-16%
CCCCCCn1c(SCCCC)nc2c1c(=O)[nH]c(=O)n2C	2%	-7%	2%	13%
CC(C)NC(=O)CSc1nc2ccccc2n1-c1ccccc1	.	1%[46.1 µM]	1%	19%
CCN=c1scc(C)n1/N=C/c1ccc(O)c(O)c1O	1%	1%	-20%	8.9µM*
COc1ccc2c(c1)OC(C)(C)C(c1ccccc1)C2c1ccc(OCCN2CCCC2)cc1 (configuration not stated)	.	.	.	50µM*
N#Cc1ccc(-c2ccc(OCC(=O)Nc3cccnc3)cc2)cc1	4%	-1%	16µM*	7%
CCC(C)c1ccccc1NC(=O)C(C)NCCN(C)C (configuration not stated)	1%	-1%	1%	79µM*
Nc1ccccc1OCCOc1ccccc1N	-3%	0%	1%	3%
O=C1CC(=O)c2c1cccc2[N+](=O)[O-]	.	.	.	79µM*
Cc1cc(C)n2cnnc2n1	3%	6%	.	15%
NC(=O)CSc1nnc(Cc2csc(Nc3ccccc3)n2)n1Cc1ccccc1	-5%	3%	0%	20µM*
O=C(Nc1ncccc1O)c1ccc(S(=O)(=O)NCc2ccco2)cc1	.	.	-1%	.
O=C(Nc1cccc2nsnc12)c1ccc(-c2cccc(Cl)c2)o1	5%	3%	-15%	25µM*
SMILES	uPA surface inh	TCR activator	ClpP mod	Sfp PPTase inh
Cn1c2ccccc2c2c(C(=O)NCC3CCCO3)cn(C3CCCC3)c(=O)c21 (configuration not stated)	-3%	-3%	-22%	-17%
c1coc(-c2nnc3sc(C4CCCCC4)nn23)c1	0%	-1%	0%	35µM*
Cc1sc2nc(CSCC(=O)NC3(C#N)CCCCC3)[nH]c(=O)c2c1C	1%	-1%	-6%	.
COc1cc(SC)ccc1C(=O)NCCOc1c(C)cc(C)cc1C	-3%	.	-1%	50µM*
COCCOC(=O)c1c(C)nc(SCC(=O)Nc2ccc(C)cc2)c(C#N)c1-c1ccco1	0%	3%	-17%	23%
Cc1ccc(Cl)c(OCCCN(C)Cc2ccccc2)c1	2%	2%	.	45µM*
O=C(O)CN1C(=O)/C(=C\c2cc([N+](=O)[O-])ccc2OCc2ccccc2Cl)SC1=S	-1%	-4%	.	79µM*
Cc1ccc(NC(=O)c2nc(S(C)(=O)=O)ncc2N(Cc2ccco2)Cc2ccco2)cc1	.	.	-2%	.
Cc1nn(-c2ccccc2)c2sc(C(=O)n3cccn3)cc12	2%	-3%	?	5%

Screening data: PubChem, National Center for Advancing Translational Sciences (NCATS)
